APOBEC3G inh = inhibitors of human APOBEC3G DNA deaminase; Q9HC16; recombinant A3G, ssDNA deamination FAM/TAMRA fluorescence; inhibition, % at 20 µM; AID 493012; 330,000 compounds, 0.28% hits;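 active means inhibition of at least 40% at 20 µM, with no more than 30% in the related APOBEC3A deaminase screen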;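 further: plate controls were DMSO wells with A3G for no effect and wells lacking A3G enzyme for full effect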
Target sequence (Q9HC16 whole entry, looked up): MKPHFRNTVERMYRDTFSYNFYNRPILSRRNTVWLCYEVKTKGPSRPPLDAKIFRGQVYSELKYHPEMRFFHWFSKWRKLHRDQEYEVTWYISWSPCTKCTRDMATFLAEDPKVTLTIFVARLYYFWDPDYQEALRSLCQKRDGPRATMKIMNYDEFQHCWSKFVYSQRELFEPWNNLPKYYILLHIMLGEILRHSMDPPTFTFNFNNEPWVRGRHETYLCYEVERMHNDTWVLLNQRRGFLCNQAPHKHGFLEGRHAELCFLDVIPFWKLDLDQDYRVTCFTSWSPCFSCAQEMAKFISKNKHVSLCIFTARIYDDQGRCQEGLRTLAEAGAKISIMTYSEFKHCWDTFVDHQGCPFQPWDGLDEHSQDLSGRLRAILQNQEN
TAG inh = inhibitors of triacylglycerol accumulation; H9c2 cells, Nile Red lipid (TAG) fluorescence; cells loaded with 200 µM oleic acid; inhibition, % at 12.5 µM; 230,000 compounds, 0.66% hits; AID 651582;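 active means pattern-corrected inhibition of lipid staining of at least 50% with the nuclear-stain viability signal not falling by more than 50%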;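 further: 0% = DMSO wells and 100% = triacsin C control wells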
APOBEC3A inh = inhibitors of human APOBEC3A DNA deaminase; recombinant A3A, FAM/TAMRA ssDNA deamination fluorescence; inhibition, % at 20 µM; P31941; 330,000 compounds, 0.41% hits;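 active means at least 40% inhibition at 20 µM here, with at most 30% in a related deaminase screen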;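 further: plate controls were A3A with DMSO for no effect and wells lacking A3A enzyme for full effect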
Target sequence (P31941 whole entry, looked up): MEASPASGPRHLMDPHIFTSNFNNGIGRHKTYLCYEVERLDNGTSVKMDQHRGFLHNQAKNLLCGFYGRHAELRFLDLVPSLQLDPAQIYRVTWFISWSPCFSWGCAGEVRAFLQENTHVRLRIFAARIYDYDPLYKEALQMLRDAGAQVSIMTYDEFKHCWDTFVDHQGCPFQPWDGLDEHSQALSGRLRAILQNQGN
Cardio protect = modulators protecting cardiomyocytes from myocardial damage | 360,000 compounds, 0.63% hits | H9c2 cardiomyocytes, H2O2 injury protection, ATPLite, 2 h | protection from H2O2 cell death, % at 20 µM;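 active means compounds giving at least 50% protection of heart cells from peroxide-induced death in the single-dose screen, raw or plate-pattern-corrected value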;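 further: 0% = DMSO wells with peroxide and 100% = DMSO wells without peroxide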
PfG6PD inh = PfG6PD (Plasmodium falciparum) enzyme inhibition. PfGluPho enzyme, NADPH resazurin-diaphorase fluorescence. inhibition, % at 20 µM. 350,000 compounds, 0.78% hits. AID 504690;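 active means inhibition reaching at least a set limit at 20 µM in the primary screen, cut at about 59% in these data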;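 further: 0% = DMSO wells with substrate and 100% = DMSO wells lacking glucose-6-phosphate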
NadD inh = inhibitors of Staphylococcus aureus NadD | AID 602399 | 360,000 compounds, 0.78% hits | purified NadD enzyme, colorimetric absorbance read-out | inhibition, % at 20 µM; in the data active means inhibition above about 26%
TAG conf = triacylglycerol accumulation inhibition, confirmation; shares compounds with TAG inh; H9c2 lipid accumulation, Nile Red fluorescence; cells loaded with 200 µM oleic acid; inhibition, % at 12.5 µM; 990 compounds, 71% hits; AID 651629;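 active means mean inhibition across replicates of 40% or more; inactive means mean inhibition below 40%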;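 further: plate controls were DMSO only wells for no effect and Triacsin C treated wells for full effect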
Starred values were filed as active, the others as inactive; nt = no result given; ! = not active in a repeat. Sampled rows, rich in hits. Any-hit rate of the full collection: about 2.9%.

SMILES	APOBEC3G inh	TAG inh	APOBEC3A inh	Cardio protect	PfG6PD inh	NadD inh	TAG conf
COc1ccc(C=CC(=O)c2ccc(OC)c(OC)c2)cc1O	nt	0	nt	15	15	0	nt
COc1ccc(-n2nc(C(=O)Nc3ccc(OC)c(OC)c3)c3c4ccccc4n(C)c3c2=O)cc1	-1	82*	-3	14	-3	-12	29
CCOc1ccc(CCNC(=O)CN2CCN(Cc3ccc(F)cc3)C2=O)cc1OCC	1	33	0	4	7	-5	nt
COc1cccc(C2c3cc4c(cc3OC(NNC(N)=O)C2C)OCO4)c1O (stereo unspecified)	nt	62*	nt	0	40	-2	52*
C[C@@]12C(=O)Nc3ccc(Br)cc3C(=O)N1[C@H]1c3cc(Br)ccc3OC[C@@H]1[C@@H]2c1ccccc1	0	73*	-1	0	-2	8	62*
CN(C)CCCN1c2ccccc2Sc2ccccc21	-4	60*	-2	50*	5	-3	47*
COc1cc(OC)cc(C(=O)Nc2ccc(S(=O)(=O)Nc3ccccn3)cc2)c1	-6	nt	0	4	6	-3	nt
O=c1cc(N2CCN(c3ccccc3)CC2)[nH]c(=O)n1C1CCCCC1	0	63*	-4	0	-2	0	30
CC1CN(C(=O)CSc2nnc(NC(=O)NC(C)(C)C)s2)CC(C)O1 (stereo unspecified)	-8	21	-2	4	3	-2	nt
CCc1ccc(-c2nc(C(N)=O)c3[nH]c(=O)n(-c4ccccc4OC)c3n2)cc1	-12	73*	-1	-3	-8	7	91*
O=c1[nH]cc(N=Cc2cc([N+](=O)[O-])ccc2O)c(=O)[nH]1	-2	nt	-4	nt	nt	nt	nt
COc1ccc(NC(=O)[C@H](C)NC(=O)[C@@H]2Cc3ccccc3CN2C(=O)OC(C)(C)C)cc1	1	nt	6	-2	25	-5	nt
Cc1ccc(C)c(S(=O)(=O)Nc2ccc(C(=O)N3CCC3)cc2)c1	-5	-9	-3	-7	9	6	nt
CN1CCN(c2ccc(Cl)cc2NC(=O)c2nn(-c3ccccc3)c(=O)c3ccccc23)CC1	nt	52*	nt	-24	-11	-2	27
Nc1nnc(CCS(=O)(=O)c2ccc(Br)cc2)s1	2	-2	7	-5	8	-1	nt
Cc1cccc(S(=O)(=O)C(C#N)c2nc3ccccc3nc2N2CCCC2)c1 (stereo unspecified)	5	10	-21	44	50	12	nt
Cc1ccc(-n2ncc(-c3nnc(SCC(=O)NC4CCCC4)o3)c2N)cc1C	0	55*	-4	-21	9	-8	37
CNC(=O)N(C1=NCCCCC1)c1ccc(Br)cc1	-6	nt	1	0	-3	0	nt
CCOc1cc(N2CCOCC2)c(OCC)cc1NC(=O)CC12CC3CC(CC(C3)C1)C2	-1	74*	0	6	12	1	47*
COc1ccccc1N(CC(=O)NC1CCCC1)S(=O)(=O)c1cccc(C(F)(F)F)c1	-2	-2	0	-1	37	-5	nt
CCOC(=O)Cc1ccc(Nc2nc3cc(-c4sccc4C)sc3c(=O)n2C)cc1	nt	51*	nt	-12	nt	1	71*
CCOCc1cnc(C)nc1NCC(=O)c1c(C)[nH]c2ccccc12	19	2	36	-8	-4	21	nt
CCC(C)(C)NC(=O)C(c1ccc(OC)cc1)N(Cc1ccco1)C(=O)CCC(=O)Nc1cc(C)on1 (stereo unspecified)	-2	70*	-2	-1	4	4	57*
O=C(c1cc2ccccc2o1)N1CCN(c2ncccn2)CC1	-5	-5	-2	-3	-7	2	nt
O=C(Nc1ccc(Cl)c(Cl)c1)N(CCCN1CCOCC1)Cc1cccs1	-16	-10	-3	-5	5	-2	nt
SMILES	APOBEC3G inh	TAG inh	APOBEC3A inh	Cardio protect	PfG6PD inh	NadD inh	TAG conf
CC1CC2(C)Oc3ccccc3CC2C(C)C1CNCCCN(C)C (stereo unspecified)	-5	82*	-3	-27	1	-6	44*
c1ccc(N=NC2=NN(c3ccccc3)CS2)cc1	nt	96*	nt	-12	13	1	113*
COC(=O)C1CSC(c2ccc(Cl)cc2)N1C(=O)c1ccccc1 (stereo unspecified)	-1	-12	2	-5	-4	-5	nt
CC(=O)c1cccc(NC(=O)c2c(-c3c(F)cccc3Cl)noc2C)c1	-3	0	0	-2	18	-1	nt
O=C(/C=C/c1ccc(OCCCF)cc1)NCc1ccc(Cl)c(Cl)c1	-6	62*	2	-12	5	15	52*
Cc1[nH]c2ccccc2c1/C=N/Nc1ccc([N+](=O)[O-])cc1	nt	nt	nt	-12	35	5	nt
C=CCN1C(=O)C(C)NC1=S (stereo unspecified)	nt	9	nt	5	-40	8	nt
Cc1cccc(NC(=O)CSc2cccc3cccnc23)c1	1	59*	-1	-8	7	-4	-14
COc1cccc(Nc2nc(C(N)CCc3ccccc3)cs2)n1 (stereo unspecified)	nt	14	nt	-13	nt	-2	nt
O=C(Cc1ccccc1)NC(Nc1cccc2ccccc12)C(Cl)(Cl)Cl (stereo unspecified)	-7	58*	-7	-23	9	2	1
C=CCC[C@@H](Cc1ccc(F)cc1)C(=O)OC[C@@H](Cc1c[nH]c2ccccc12)NC(=O)[C@H](CC=C)CC(=O)N(CCO)Cc1ccccc1	-9	57*	-1	-6	30	-6	71*
CCCn1nc(C(=O)Nc2nnc(C3CC3)s2)c2ccccc2c1=O	-3	20	3	1	-12	-7	nt
COCCCNCC(O)C(F)(F)F (stereo unspecified)	-5	3	5	-4	-9	-7	nt
Cc1cc(NC(=O)CC2CCCC2)n(-c2nc3ccccc3[nH]2)n1	3	59*	4	32	12	1	54*
CCOc1ccc(-n2c(N)c(C(=O)NCc3cccnc3)sc2=S)cc1	-3	29	-1	2	53	-5	nt
Cc1ccc(S(=O)(=O)N2CCC(C(=O)Nc3nnc(-c4ccco4)s3)CC2)cc1	5	nt	1	-2	-1	1	nt
CC(C)N(C(=O)[C@H]1C[C@H](CC(=O)NCc2cccc(C(F)(F)F)c2)C(=O)N2CCc3c([nH]c4ccc(Cl)cc34)[C@]12C)C(C)C	2	57*	-2	-18	33	10	82*
O=C(Nc1sc2c(c1-c1nc3ccccc3[nH]1)CCCC2)C1CCCC1	-4	58*	-2	0	16	13	60*
O=C(O)CCCCCNc1ccc2nsnc2c1[N+](=O)[O-]	-3	0	-1	3	-14	8	nt

Bioassay records (PubChem)
